Reference: the supplement of paper PMC10037445
Values joined by “and” are separate entries in the source; they are usually repeats but may differ in a detail not shown here. Equal entries are not always repeated. Over roughly 2,900 compounds, “NF-kB SEAP reporter activity, fold change vs agonist alone” has its median near 0.99; the highest 2% begin near 2.6. This excerpt belongs to a sample that is enriched for the highest values.

Tests used:
RAW-Dual [1] = experiment: NF-kB SEAP reporter activity, fold change vs agonist alone; higher = enhanced NF-kB activity; conditions: cytotoxicity flag (confluency mask): not cytotoxic
In short: (§1)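 Library stock was pin-tooled at 50 nL into 384-well plates of RAW-Dual macrophages (50,000 cells/well, DMEM), followed 1 h later by a PRR agonist, and the cells were kept at 37 °C, 5% CO2. Supernatant collected after 20 hours was read for IRF by QuantiLuc luminescence and for NF-κB by QuantiBlue absorbance at 620 nm. Reporter activity is fold change over agonist-alone wells, and a well counted as cytotoxic when its IncuCyte confluency was below 70% of agonist controls in both mask sets.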

RAW-Dual [2] = experiment: NF-kB SEAP reporter activity, fold change vs agonist alone; cytotoxicity flag (confluency mask): not cytotoxic; higher = enhanced NF-kB activity
In short: as §1

[3] = library stock concentration (final ~1000-fold dilution): 10 mM, agonist: Imiquimod (TLR7) […]
[4] = library stock concentration (final ~1000-fold dilution): 10 mM, agonist: MPLA (TLR4) […]
[5] = agonist: ODN 1826 (TLR9) 0.5 ug/mL
[6] = agonist: Pam2CSK4 (TLR2/6) 0.1 ug/mL
[7] = agonist: Pam3CSK4 (TLR2/1) 0.1 ug/mL

O=c1cc(-c2ccc(O)cc2)oc2cccc(O)c12
NF-kB SEAP reporter activity (RAW-Dual [1]; [3]): 1.07
NF-kB SEAP reporter activity (RAW-Dual [1]; [4]): 1.37

O=c1cc(-c2ccc(O)cc2)oc2cccc(O)c12 (library stock concentration (final ~1000-fold dilution): 10 mM)
NF-kB SEAP reporter activity (RAW-Dual [2]; agonist: LPS (TLR4) 0.1 ug/mL): 1.55
NF-kB SEAP reporter activity (RAW-Dual [2]; [5]): 1.15
NF-kB SEAP reporter activity (RAW-Dual [2]; [6]): 1.09
NF-kB SEAP reporter activity (RAW-Dual [2]; [7]): 1.82

O=C(O)CSc1cc(NS(=O)(=O)c2ccc(Br)cc2)c2ccccc2c1O (library stock concentration (final ~1000-fold dilution): 10 mM)
NF-kB SEAP reporter activity (RAW-Dual [2]; agonist: LPS (TLR4) 0.1 ug/mL): 3.16
NF-kB SEAP reporter activity (RAW-Dual [2]; [5]): 1.31
NF-kB SEAP reporter activity (RAW-Dual [2]; [6]): 1.24
NF-kB SEAP reporter activity (RAW-Dual [2]; [7]): 2.31

O=C(O)CSc1nnc(Br)n1-c1ccc(C2CC2)c2ccccc12 (library stock concentration (final ~1000-fold dilution): 10 mM)
NF-kB SEAP reporter activity (RAW-Dual [2]; agonist: LPS (TLR4) 0.1 ug/mL): 1.32
NF-kB SEAP reporter activity (RAW-Dual [2]; [5]): 1.01
NF-kB SEAP reporter activity (RAW-Dual [2]; [6]): 1.24
NF-kB SEAP reporter activity (RAW-Dual [2]; [7]): 1.18

O=C(O)CSc1nnc(Br)n1-c1ccc(C2CC2)c2ccccc12
NF-kB SEAP reporter activity (RAW-Dual [1]; [4]): 0.983

O=C(O)CSc1cc(NS(=O)(=O)c2ccc(Br)cc2)c2ccccc2c1O
NF-kB SEAP reporter activity (RAW-Dual [1]; [3]): 1.12
NF-kB SEAP reporter activity (RAW-Dual [1]; [4]): 2.21

CC(C)(C)C(=O)Oc1ccc(S(=O)(=O)Nc2ccccc2C(=O)NCC(=O)O)cc1 (library stock concentration (final ~1000-fold dilution): 10 mM)
NF-kB SEAP reporter activity (RAW-Dual [2]; agonist: LPS (TLR4) 0.1 ug/mL): 1.36 and 1.08
NF-kB SEAP reporter activity (RAW-Dual [2]; [5]): 0.906 and 0.939
NF-kB SEAP reporter activity (RAW-Dual [2]; [6]): 1.39 and 1
NF-kB SEAP reporter activity (RAW-Dual [2]; [7]): 0.652 and 1.02

CC(C)(C)C(=O)Oc1ccc(S(=O)(=O)Nc2ccccc2C(=O)NCC(=O)O)cc1
NF-kB SEAP reporter activity (RAW-Dual [1]; [3]): 0.966

CSCCNc1nc(SCCC(F)(F)F)nc2c1ncn2C1OC(COP(=O)(O)OP(=O)(O)C(Cl)(Cl)P(=O)(O)O)C(O)C1O (centres undefined)
NF-kB SEAP reporter activity (RAW-Dual [1]; library stock concentration (final ~1000-fold dilution): 10 mM water, agonist: Imiquimod (TLR7) […]): 0.972
NF-kB SEAP reporter activity (RAW-Dual [1]; library stock concentration (final ~1000-fold dilution): 10 mM water, agonist: MPLA (TLR4) […]): 1.04

CSCCNc1nc(SCCC(F)(F)F)nc2c1ncn2C1OC(COP(=O)(O)OP(=O)(O)C(Cl)(Cl)P(=O)(O)O)C(O)C1O (centres undefined) (library stock concentration (final ~1000-fold dilution): 10 mM water)
NF-kB SEAP reporter activity (RAW-Dual [2]; agonist: LPS (TLR4) 0.1 ug/mL): 1.15
NF-kB SEAP reporter activity (RAW-Dual [2]; [5]): 1.26
NF-kB SEAP reporter activity (RAW-Dual [2]; [6]): 1.18
NF-kB SEAP reporter activity (RAW-Dual [2]; [7]): 0.935

CCC1OC(=O)C(C)C(OC2CC(C)(OC)C(O)C(C)O2)C(C)C(OC2OC(C)CC(N(C)C)C2O)C(C)(O)CC(C)C(=O)C(C)C(O)C1(C)O.N#CS (centres undefined) (library stock concentration (final ~1000-fold dilution): 10 mM)
NF-kB SEAP reporter activity (RAW-Dual [2]; agonist: LPS (TLR4) 0.1 ug/mL): 1.06
NF-kB SEAP reporter activity (RAW-Dual [2]; [5]): 0.88
NF-kB SEAP reporter activity (RAW-Dual [2]; [6]): 1.07
NF-kB SEAP reporter activity (RAW-Dual [2]; [7]): 1.08

CCC1OC(=O)C(C)C(OC2CC(C)(OC)C(O)C(C)O2)C(C)C(OC2OC(C)CC(N(C)C)C2O)C(C)(O)CC(C)C(=O)C(C)C(O)C1(C)O.N#CS (centres undefined)
NF-kB SEAP reporter activity (RAW-Dual [1]; [4]): 1.07

COc1cc(CCC(O)CC(O)CCc2ccc(O)c(OC)c2)ccc1O (centres undefined) (library stock concentration (final ~1000-fold dilution): 10 mM)
NF-kB SEAP reporter activity (RAW-Dual [2]; agonist: LPS (TLR4) 0.1 ug/mL): 1.41
NF-kB SEAP reporter activity (RAW-Dual [2]; [5]): 1.15
NF-kB SEAP reporter activity (RAW-Dual [2]; [6]): 1.08
NF-kB SEAP reporter activity (RAW-Dual [2]; [7]): 1.06

COc1cc(CCC(O)CC(O)CCc2ccc(O)c(OC)c2)ccc1O (centres undefined)
NF-kB SEAP reporter activity (RAW-Dual [1]; [3]): 1.04
NF-kB SEAP reporter activity (RAW-Dual [1]; [4]): 1.05
